Bioassay records: PubChem, National Center for Advancing Translational Sciences (NCATS)
DT40 TDP1 no CPT: qHTS for Inhibitors of human tyrosyl-DNA phosphodiesterase 1 (TDP1): qHTS in cells in absence of CPT; DT40 Tdp1-/- hTDP1 cells, no CPT, ATP luminescence, 48 h; actives 15% (n = 420,000); Potency, µM (titrated, usually from 46.2 µM), for the others: at the highest dose activity change, negative = growth inhibition, actives largely listed as inhibitors; note: potency is the fitted concentration of half-maximal effect; nearly all actives have a fitted effect of over 55% in size
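Growth of hTDP1-complemented DT40 Tdp1-knockout cells is measured by ATP luminescence after at least 48 hr compound exposure at 37 °C, with DMSO substituting for the 20 nM CPT used in the parallel screen.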
TDP1 cell CPT: DT40-hTDP1 cell growth loss with CPT; AID 686979; chicken DT40 Tdp1-/-;hTDP1 cells + 20 nM CPT, ATP luminescence, 48 h; actives 12% (n = 420,000); Potency, µM (top dose mostly 46.2 µM), inactives show at the top dose activity change, negative = growth inhibition, actives largely listed as inhibitors; note: potency is the fitted concentration of half-maximal effect; nearly all actives have a fitted effect of over 55% in size
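Cell growth measured by CellTiter-Glo luminescence after a minimum 48 h, 37 C compound exposure with 20 nM CPT in Tdp1-knockout DT40 cells stably expressing hTDP1, seeded 400/well; qHTS titration format.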
IL-1B inflam inh: blocks inflammasome-driven IL-1 beta release; THP-1 LPS/ATP IL-1B secretion, AlphaLISA, 16 h; stronger effect = lower value; activity change, % at 57.5 µM; actives 4.7% (n = 360,000); in the data active = activity change below about -50%; inconclusive = mostly about -30% to -49%
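Secreted IL-1B measured by AlphaLISA bead assay after 16 h compound exposure of THP-1 cells; compounds (final up to 57.5 uM) added 1 h before LPS (250 ng/mL) and ATP (1.25 mM) stimulation; lower signal means less secretion.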
HT1080 IDH1KD tx: kills HT-1080 cells with IDH1 knockdown; HT-1080 IDH1 knockdown viability, ATP luminescence, 48 h; Potency, µM (top dose mostly 46.1 µM), inactives show top-dose activity, negative = toxicity, usual class: cytotoxic; actives 2% (n = 360,000); AID 686971;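 note: potency is the fitted concentration of half-maximal effect; 0% = DMSO wells and -100% = cell-free medium wells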
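HT-1080-IDH1KD cells (IDH1 knocked down), 750/well in RPMI with 5% FBS, treated with compound 48 h at 37 degrees C. Viability by CellTiter-Glo luminescence, normalised to DMSO and no-cell wells; concentration-response curves classed.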
HT1080-NT tox: kills 2HG-producing HT-1080-NT fibrosarcoma cells; HT-1080-NT fibrosarcoma viability, CellTiter-Glo ATP luminescence, 48 h; actives 1.6% (n = 360,000); Potency, µM (series often up to 46.1 µM), for the others: top-dose activity, negative = less viability, hits mostly cytotoxic; AID 686970;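 note: NT is the 2HG producing partner of a matched IDH1 knockdown line; potency is the fitted concentration of half-maximal effect; 0% = DMSO-treated cells and -100% = media-only wells without cells; nearly all actives have a fitted effect of over 55% in size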
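A 48-hour cytotoxicity screen used HT-1080-NT cells plated 2 hours before compound delivery. ATP-based CellTiter-Glo luminescence measured viability, normalized to DMSO and no-cell controls.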
Active calls of the source: *; ? = inconclusive; . = not tested or not shown; [ ] = remark or other dose. Compounds with a hit are over-represented: about 19% of the library has one in this group of screens. Unless noted, calls come from the whole dose curve; as a rule, active = well fitted curve in the direction sought with a large enough effect; inconclusive = small, poorly fitted or top-dose-only effect, or another doubt; inactive = no such curve, though single readings can be large; an effect the other way counts as inactive or inconclusive. Unless noted, % is set by controls: 0 for no effect and ±100 for the full control effect.

SMILES | DT40 TDP1 no CPT | TDP1 cell CPT | IL-1B inflam inh | HT1080 IDH1KD tx | HT1080-NT tox
C(=NN1CCCCCC1)c1ccc2ccccc2n1 | 16.4µM* | ? | -3.8 | ? | 6.51µM*
O=C(Cn1c(=O)n2nc(-c3cccc(F)c3)nc2c2ccccc21)NCc1ccc(Cl)cc1 | -4.0% | -2.2% | . | . | .
CCn1c(=O)c2ccccc2n(Cc2cccc(C)c2)c1=O | -12.7% | -11.3% | -3.0 | -18.3% | -8.5%
COc1ccc(C2c3[nH]c4ccccc4c3CCN2C(=O)c2ccc(=O)n(C)n2)c(F)c1 (stereo not drawn) | ? | -14.3% | 67.4 | ? | ?
CC(C)(C)N(CC#CCC1(O)c2ccccc2-c2ccccc21)CCO | -21.2% | 14.2% | 25.2 | -6.8% | -13.2%
CCOc1ccc(/C=C/c2c([N+](=O)[O-])c(=O)n(C)c(=O)n2C)cc1 | ? | 13.2% | -93.3* | -24.2% | -19.9%
C=CCCN(C1CCCC1)S(=O)(=O)c1ccccc1Br | -33.6% | ? | 9.6 | -0.2% | -9.1%
CCOC(=O)[C@@H](NC(=O)CC[C@H]1O[C@@H](n2cc(C)c(=O)[nH]c2=O)C[C@@H]1O)C(C)C | -4.0% | 4.5% | -5.5 | 2.0% | 6.7%
CSc1ccc(CN(C)Cc2cc(=O)oc3c(C)c(C)ccc23)cc1 | ? | 20.6µM* | 24.2 | -6.0% | -1.6%
CC1=NN(c2ccccc2)C(=O)/C1=C\c1cn(CCC#N)nc1-c1ccc(Cl)cc1 | ? | ? | -85.2* | -5.9% | -0.4%
CCc1ccc(OCC(=O)Nc2ccncc2)c(Br)c1 | 10.3µM* | ? | -8.8 | ? | ?
CCOC(=O)c1c(NC(=O)CS(=O)(=O)c2cn(CC)c3ccccc23)sc2c1CCCCC2 | ? | 20.6µM* | 26.8 | 0.9% | 7.0%
Cc1cc2oc(C(=O)NCC(c3ccco3)N3CCCC3)c(C)c2cc1C (stereo not drawn) | 20.6µM* | ? | -2.5 | ? | ?
CC1(C)CC(=O)C=C(Nc2ccc(Cl)c(Br)c2)C1 | ? | -17.8% | ? | 0.9% | -11.5%
COc1ccc2nc(NC3=NC(c4ccccc4)CC(=O)N3)nc(C)c2c1 (stereo not drawn) | 13µM* | ? | 14.8 | 18.4µM* | ?
COc1ccc(-n2cc(C(=O)O)c3ccccc3c2=O)cc1 | -9.1% | -6.3% | 8.0 | -1.7% | -10.0%
COc1ccc(C(=O)COC(=O)C2CCCN2C(=O)C23CC4CC(CC(C4)C2)C3)cc1 (stereo not drawn) | -24.3% | 23.1µM* | 1.3 | 15.1% | 15.9%
Cc1cccc(N2C(=O)CC(SC(=Nc3ccccc3)Nc3ccccc3)C2=O)c1 (stereo not drawn) | ? | ? | -22.3 | -22.6% | -17.3%
O=Cc1cn(CC(O)Cn2cc(C=O)c3ccccc32)c2ccccc12 | 4.0% | 0.6% | 28.7 | -12.4% | -5.7%
O=C(NCCN1CCC(n2c(=O)[nH]c3ccccc32)CC1)c1ccc(Cl)cc1 | 9.2µM* | 3.66µM* | -11.3 | -18.7% | ?
Clc1ccccc1CN(Cc1ccccc1)C(c1cccs1)c1nnnn1C1CCCC1 (stereo not drawn) | 20.6µM* | ? | ? | -14.8% | -0.8%
COc1ccc(CNC(=O)C[C@H]2C(=O)N(CCc3ccccc3)C[C@@H]2Cc2ccccc2)cc1 | 22.4µM* | 16.4µM* | ? | -1.0% | 2.5%
CCc1ccc2[nH]c3nc(N/N=C/c4cccc(O)c4)nnc3c2c1 | -0.5% | -2.3% | 20.9 | 9.2µM* | ?
FC(F)(F)c1ccc(NC(=S)NC2CCCCC2)cc1 | 18.4µM* | ? | -99.7* | ? | ?
CC(NCc1ccccc1Cl)C(=O)Nc1ccc(C#N)cc1 (stereo not drawn) | -10.7% | -1.3% | -20.7 | -16.8% | -4.8%
SMILES | DT40 TDP1 no CPT | TDP1 cell CPT | IL-1B inflam inh | HT1080 IDH1KD tx | HT1080-NT tox
O=C(CN1CCN(c2ccccn2)CC1)Nc1ccc(Cl)c(C(F)(F)F)c1 | 18.4µM* | 18.4µM* | -9.5 | -11.6%[9.24 µM] | 0.8%
Cc1nc(Sc2nnnn2C)c2c3c(sc2n1)CCC3 | 1.64µM* | 2.06µM* | -57.2* | 5.17µM* | 3.26µM*
CCC(C)[C@H](NC(=O)N1CC(=O)Nc2ccccc21)C(=O)Nc1ccccc1C (stereo partly drawn) | ? | 16.4µM* | 22.5 | ? | ?
N#Cc1ccc2c(c1)nnn2-c1ccccc1 | -1.3% | 7.1% | . | 7.2% | 9.1%
COc1cc(OC)c(OC)cc1/C=C/C(=O)OCC(=O)Nc1c(C)n(C)n(-c2ccccc2)c1=O | 1.03µM* | ? | -14.9 | 5.5% | 3.4%
CCc1ccc2nc(Nc3nc(COC)cc(=O)[nH]3)nc(C)c2c1 | 23.1µM* | 9.2µM* | ? | 17.4% | 3.9%
O=C(COC(=O)c1n[nH]c2ccccc12)NC(=O)NC1CCCC1 | -22.7% | ? | 12.2 | -8.1% | -4.9%
Cc1cc(=O)n(C(C)c2ccccc2)n1C(C)c1ccccc1 (stereo not drawn) | ? | -29.5% | 10.1 | 5.0% | -1.9%
O=C(CSc1ccc(Cl)cc1)c1ccco1 | 23.1µM* | 16.4µM* | -28.3 | -19.8% | 1.7%
COc1ccc(CNC(=O)CN2C(=O)C(c3ccccc3)Oc3cccnc32)cc1 (stereo not drawn) | ? | -16.1% | -9.0 | -4.9% | -0.1%
CCOc1ccc(C2CC(=O)n3nc(-c4ccc(C)cc4)nc3S2)cc1OC (stereo not drawn) | -1.6% | 2.5% | . | . | .
O=[N+]([O-])c1ccc(N2CCN(c3cccc(Cl)c3)CC2)nc1 | 2.6% | -24.4% | -14.9 | -0.7% | 2.6%
COCCN(C(=O)CNC(=O)c1ccco1)C(C(=O)NC1CCCC1)c1ccc(F)cc1 (stereo not drawn) | -8.4% | -5.9% | 22.6 | 7.2% | 3.2%
COc1ccc(NCC(=O)Nc2ccc(Br)cc2F)c(OC)c1 | 13µM* | ? | ? | -4.9% | ?
CN1CCN(C(=O)c2ccc3c(c2)N(Cc2ccc(F)cc2)C(=O)c2ccccc2S3(=O)=O)CC1 | -28.4% | -14.9% | . | . | .
COCCn1c(=NC(=O)c2ccc(S(=O)(=O)N3CCOCC3)cc2)sc2cc(S(N)(=O)=O)ccc21 | ? | ? | 18.7 | -23.2% | -17.3%
O=C(/C=C/c1ccc(O)c(O)c1)O[C@@H]1C[C@@](OC(=O)/C=C/c2ccc(O)c(O)c2)(C(=O)O)C[C@@H](O)[C@@H]1O | ? | 3.0% | . | . | .
C=C1C[C@H](OC(=O)C(C)(O)CCl)C2C(=C)C(=O)O[C@@H]2C2C1C[C@H](O)[C@]2(O)CCl (stereo partly drawn) | 0.82µM* | 1.46µM* | . | . | .
O=C(NCc1ccccc1)c1ccc(-c2ccccc2F)o1 | -5.5% | -19.1% | -20.9 | -2.9% | 2.5%
CC(C)(CO)[C@@H](O)C(=O)NCCC(=O)NCCSSCCNC(=O)CCNC(=O)[C@H](O)C(C)(C)CO | 13.2% | 14.2% | . | . | .
COCCNC(=S)N(CCc1c(C)[nH]c2ccc(F)cc12)Cc1ccco1 | ? | ? | 29.5 | 0.0% | -5.8%
Cc1ccc(C)c(S(=O)(=O)c2nnn3c2nc(NCc2ccc4c(c2)OCO4)c2sccc23)c1 | ? | 18.4µM* | . | . | .
